A selection: hits, their analogues and other compounds. The true share with any hit is near 1.6%.
KCNH2 3.1 block: qHTS for Inhibitors of KCHN2 3.1: Mutant qHTS. 340,000 compounds, 0.95% hits. AID 720553, 2013. U2OS KCNH2 3.1, thallium flux FluxOr; hits give low values. activity change, % (tested at about 1.8 µM);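 active = maximum activity change below -70%; inconclusive = maximum activity change from -70% to -50%; inactive = maximum activity change above -50%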;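 also: thallium influx rate constant from kinetic fluorescence after stimulation buffer; % is scaled to controls: 0 for no effect and ±100 for the full control effect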
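Measured as rate of thallium-driven FluxOr signal in transduced U2OS cells carrying the 3.1 channel, read kinetically for 2 min upon stimulation; values are rate constants scaled to DMSO control wells.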
Akt phos inh: HTS Assay for Inhibitors of Akt Phophorylation: Primary Screen. Neuro2A IGF-stimulated pAkt S473 HTRF, 20 min; hits give low values. 360,000 compounds, 0.32% hits. activity change, % for hits at 50 µM; in the data active = activity change below about -80%; inconclusive = mostly about -51% to -80%; also: % is scaled to controls: 0 for no effect and ±100 for the full control effect
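Neuro2A cells in DMEM with 0.5% FBS, overnight at 37 deg C, given compound at single 50 µM final, then IGF (6 nM final) for 20 min at 37 deg C. Lysed; phospho-Akt Ser473 by HTRF after 24 h, 665/615 ratio.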
gsp ag: qHTS for Agonist of gsp, the Etiologic Mutation Responsible for Fibrous Dysplasia/McCune-Albright Syndrome: qHTS. gsp mutant cells, cAMP HTRF, 30 min. Potency, µM (doses to about 76.9 µM), inactives show at the top dose activation (cAMP increase), most hits filed as activators. 340,000 compounds, 0.13% hits; active = well fitted activation curve with a large enough effect; inconclusive = small, poorly fitted or top-dose-only effect, or another doubt; inactive = no such curve, though single readings can be large or run the other way; cell line not stated here;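 also: phosphodiesterase inhibitor Ro 20-1724 added with compounds to block cAMP breakdown; potency is read from the fitted curve at half-maximal effect; nearly all actives have a fitted effect of over 60% in size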
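Cells in DMEM/10% FBS with G418 were pretreated with compounds in DMSO plus […] (300 uM stock) for 30 min at 37C. cAMP was measured by HTRF (cAMP-d2 plus anti-cAMP antibody-K) after 30 min at room temperature.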
gsp antag: qHTS for Antagonists of gsp, the Etiologic Mutation Responsible for Fibrous Dysplasia/McCune-Albright Syndrome: qHTS | 340,000 compounds, 0.4% hits | gsp-mutant cells, cAMP HTRF, 30 min | Potency, µM (titrated, usually from 76.9 µM), for inactives: at the highest dose activity change, negative = inhibition, hits mostly inhibitors; calls by dose curve; cell line not stated here;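 also: intracellular cAMP measured with PDE inhibitor Ro 20-1724 present during compound exposure; potency is read from the fitted curve at half-maximal effect; % is scaled to controls: 0 for no effect and ±100 for the full control effect; nearly all actives have a fitted effect of over 65% in size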
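HTRF cAMP measurement after 30 min RT detection following 30 min, 37C compound treatment alongside […] (added as 300 uM solution) in G418-selected cells seeded at 2000/well and grown 16–24 h.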
KCNH2 WT inh: qHTS for Inhibitors of KCHN2 3.1: Wildtype qHTS; AID 720551, 2013; Voltage-gated inwardly rectifying potassium channel KCNH2 (Homo sapiens), Q12809; 340,000 compounds, 0.37% hits; activity change, % at 1.84 µM; U2OS, BacMam KCNH2, thallium flux FluxOr; hits give low values;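 active = maximum activity change below -70%; inconclusive = maximum activity change between -70% and -50%; inactive = maximum activity change above -50%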; also: % is scaled to controls: 0 for no effect and ±100 for the full control effect
Target sequence (Q12809 whole entry, looked up): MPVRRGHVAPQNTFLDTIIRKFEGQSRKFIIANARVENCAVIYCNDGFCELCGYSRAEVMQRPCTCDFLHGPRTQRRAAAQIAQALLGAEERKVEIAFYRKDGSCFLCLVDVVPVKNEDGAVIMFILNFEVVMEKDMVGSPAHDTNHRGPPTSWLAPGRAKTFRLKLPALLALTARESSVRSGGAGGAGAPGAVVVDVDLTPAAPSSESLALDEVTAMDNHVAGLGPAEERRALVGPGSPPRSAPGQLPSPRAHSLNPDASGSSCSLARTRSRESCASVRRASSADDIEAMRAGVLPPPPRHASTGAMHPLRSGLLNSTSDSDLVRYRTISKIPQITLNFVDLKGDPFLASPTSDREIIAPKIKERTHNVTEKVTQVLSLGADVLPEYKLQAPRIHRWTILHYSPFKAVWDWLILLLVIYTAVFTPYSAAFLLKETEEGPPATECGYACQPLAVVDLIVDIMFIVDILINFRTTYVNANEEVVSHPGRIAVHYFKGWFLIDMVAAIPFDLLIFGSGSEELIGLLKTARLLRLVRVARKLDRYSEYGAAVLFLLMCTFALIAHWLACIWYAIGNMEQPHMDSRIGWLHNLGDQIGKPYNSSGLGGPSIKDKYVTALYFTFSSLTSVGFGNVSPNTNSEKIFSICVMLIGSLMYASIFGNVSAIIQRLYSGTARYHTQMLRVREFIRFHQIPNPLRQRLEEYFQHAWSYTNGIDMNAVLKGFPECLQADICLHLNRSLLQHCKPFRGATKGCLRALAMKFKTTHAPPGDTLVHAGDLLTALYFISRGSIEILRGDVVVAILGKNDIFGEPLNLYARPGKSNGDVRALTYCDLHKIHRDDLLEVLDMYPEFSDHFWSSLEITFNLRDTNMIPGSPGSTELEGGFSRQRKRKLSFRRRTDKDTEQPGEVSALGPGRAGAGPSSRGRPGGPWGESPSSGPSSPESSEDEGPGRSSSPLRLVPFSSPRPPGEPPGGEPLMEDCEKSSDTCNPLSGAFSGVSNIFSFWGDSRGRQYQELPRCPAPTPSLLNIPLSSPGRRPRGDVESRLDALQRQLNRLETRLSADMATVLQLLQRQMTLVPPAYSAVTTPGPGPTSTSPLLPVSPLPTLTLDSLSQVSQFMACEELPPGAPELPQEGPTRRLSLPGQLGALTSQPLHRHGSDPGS
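U2OS cells were transduced with wild-type KCNH2 virus (2.03 x 10^8 / mL) for 4 h at room temperature, then cultured overnight at 37 C. Thallium flux was read with FluxOr dye. Rate constants were normalized to DMSO controls.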
GRP78 ERSR act: qHTS for Inducers of the Endoplasmic Reticulum Stress Response (ERSR) in Human Glioma: qHTS; U87-MG GRP78 promoter luciferase reporter, 16 h; Potency, µM, for the others: at the top dose activation, actives largely listed as activators; 420,000 compounds, 0.02% hits; active = well fitted activation curve with a large enough effect; inconclusive = small, poorly fitted or top-dose-only effect; inactive = no such curve, though single readings can be large or run the other way; also: potency is read from the fitted curve at half-maximal effect; series mostly up to about 76 µM; % of control where 0% means no effect; nearly all actives have a fitted effect of over 35% in size
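Stably transfected U87-MG glioma cells carrying a GRP78-based luciferase sensor; 16 h compound incubation. Luminescence end-point read 10 min after Bright-Glo addition at room temperature.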
The depositor's hits bear a star; i = inactive; ? = inconclusive; nt = no result shown; [ ] = remark or other dose.

SMILES	KCNH2 3.1 block	Akt phos inh	gsp ag	gsp antag	KCNH2 WT inh	GRP78 ERSR act
C=CCn1c(Cc2csc(N)n2)nnc1SCC(=O)OCC	-95*	i	?	2%	0	-7%
O=C(O)c1ccccc1C(=O)c1ccc(Sc2ccc(Cl)cc2)c([N+](=O)[O-])c1	4	i	-41%	-13%	0	0%
COc1cc(-c2cn[nH]c2N)cc(OC)c1OC	-79*	i	13%	20%	-7	-4%
C(=C\c1ccnc2ccccc12)/c1ccc(-[n+]2cc[n+](-c3ccc(/C=C/c4ccnc5ccccc45)cc3)cc2)cc1	nt	nt	nt	nt	nt	-1%
Cc1ccccc1NC(=S)N(Cc1ccccc1)Cc1cccnc1	-14	i	1%[15.4 µM]	-10%	6	-2%
Nc1c(C(=O)Nc2ccc(Cl)cc2)sc2nc(N3CCOCC3)c3c(c12)CCCC3	-10	nt	10µM*	-2%	-6	-3%
CCC(C)(C)n1nnnc1C(c1ccc2ncccc2c1)N1CCN(c2ccc(O)cc2)CC1 (stereo not given)	12	i	-5%[15.4 µM]	?	0	-7%
O=C(O)c1ccc(N2C(=O)c3cccc4c(C(=O)O)ccc(c34)C2=O)cc1	-22	i	20µM*	-7%	9	-3%
Cc1cccc(CNC(=O)c2cnn(-c3nccc(-c4ccccc4C(F)(F)F)n3)c2C)n1	nt	nt	nt	nt	nt	-4%
Cc1ccccc1C1(CC(=O)N2CCCCC2c2cccnc2)CC(=O)N(C2CCCC2)C1=O (stereo not given)	nt	nt	nt	nt	nt	-2%
C[C@@H](C(=O)O)c1ccc(C2CCCCC2)c2ccccc12	nt	nt	nt	nt	nt	-4%
O=C(NCCc1ccccc1F)c1cc(COc2ccc(F)cc2F)on1	?	i	-18%	nt	3	2%
CN(C)CCOC1=Cc2ccccc2Sc2ccc(Cl)cc21	nt	nt	nt	nt	nt	-4%
COc1ccc(-c2noc(CCC(=O)N3CCN(c4cccc(OC)c4)CC3)n2)cc1	1	i	nt	45µM*	-12	0%
COc1cccc(C(=O)NCC2Cc3cccc(-c4cccnc4)c3O2)c1 (stereo not given)	nt	nt	nt	nt	nt	5%
CN1C(=O)S/C(=C/c2ccccc2OCc2ccc(C(=O)O)cc2)C1=O	44	i	-2%[15.4 µM]	32µM*	7	2%
CCCCOCCCNc1ncnc2c1[nH]c1ccccc12	13	i	0%	7.9µM*	-2	-1%
CCOC(=O)C1C(C(=O)OC)=C(c2ccc(F)cc2)c2ccc(OC)cc2N1S(=O)(=O)C(F)(F)F (stereo not given)	nt	nt	nt	nt	nt	-6%
COc1ccc(-c2cnnc(N/N=C/c3ccc(-c4ccc([N+](=O)[O-])cc4)o3)n2)cc1	-149*	i	2%	5%	-11	4%
Cc1ncc2c(c1CNC(=O)c1ccc3c(c1)OCO3)CCN(C(=O)/C=C/c1ccccc1Cl)C2	nt	nt	nt	nt	nt	2%
Cc1nc2ccc(S(=O)(=O)Nc3cccc(-c4nc5cccnc5s4)c3C)cc2s1	-1	i	12%	35µM*	-7	-2%
COc1cnn(-c2cccc(Cl)c2)c(=O)c1Cl	-100*	i	0%	-13%	0	-1%
CC(C)(C)n1ncc2c(=O)n(Cc3ccc(Cl)c(C(F)(F)F)c3)cnc21	nt	nt	nt	nt	nt	-2%
CCOc1ccc(CN2CCC(n3nccc3NC(=O)c3ccccc3OC)CC2)cc1	-12	i	-4%	-2%	-154*	0%
COc1ccc(CN2CCC3(CCC(CNC(=O)c4ccco4)O3)CC2)c(OC)c1C (stereo not given)	nt	nt	nt	nt	nt	-4%
SMILES	KCNH2 3.1 block	Akt phos inh	gsp ag	gsp antag	KCNH2 WT inh	GRP78 ERSR act
COc1ccc(N(Cc2ccccc2)C(=O)CSc2nnc(Cn3nnc4ccccc43)o2)cc1	-6	i	25%	28µM*	10	-1%
COc1ccc(OC)c(S(=O)(=O)Nc2ccccc2SC)c1	-88*	i	-2%	-6%	11	2%
CCOc1ccc(NC(=O)CN2CCN(CC(=O)Nc3ccc(F)cc3F)CC2)cc1	nt	nt	nt	nt	nt	-1%
CSc1ccc(CN2CCC(CO)(CCOc3ccccc3)CC2)cc1	-100*	i	12%	0%	-110*	3%
Cc1c(OCC(=O)NCC(O)c2ccccc2)ccc2c(-c3ccccc3)cc(=O)oc12 (stereo not given)	-2	i	nt	28µM*	0	1%
CCOC(=O)c1c(NC(=O)/C=C/c2ccc3c(c2)OCO3)sc(C)c1CC	0	nt	-54%	3%	0	-2%
CSc1ccc(/C=N/NC(=O)CN2CCN(Cc3ccc(Cl)cc3)CC2)cc1	-106*	i	-36%	-18%	-41	-2%
CC[C@@H](C)[C@H](NC(=O)OC(C)(C)C)c1nnc(S(=O)(=O)Cc2cc(C)ccc2C)o1	-6	-127%*	19%	16%	30	-18%
COc1ccc(S(=O)(=O)CCC(=O)N2CCN(c3ccc([N+](=O)[O-])cc3)CC2)cc1	?	i	3%	?	9	-1%
Oc1c(C=NCc2ccncc2)sc2ccccc12	21	-103%*	8%	-13%	-8	1%
CC(C)CC1C(=O)N(Cc2cn(CCC3OCCCO3)nn2)CCS(=O)(=O)N1Cc1ccc(-c2ccncc2)cc1 (stereo not given)	-157*	i	-68%	nt	-139*	2%
O=C(O)c1ccccc1C(=O)c1ccc(N2CCCC2)c([N+](=O)[O-])c1	-25	i	11%[15.4 µM]	-13%	2	1%
